Read-out in experiment [1]: solute carrier (SLCO1B1), SLCO1B1 (gene 10599)
Briefly: LTEA_HepaRG_SLCO1B1: Life Technologies and Expression Analysis (LTEA) Assay for solute carrier (SLCO1B1) using HepaRG (AID 2283530). The note with it: mRNA level, 48 h; actives raise or lower the signal. The method in brief: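 Gain or loss of SLCO1B1 mRNA is fitted against the 0.5% DMSO vehicle in human HepaRG liver cells treated 48 h at up to 100 uM in half-log steps. Expression comes from qRT-PCR normalized to endogenous controls.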

Read-out in experiment [2]: sulfotransferase 2A1 (SULT2A1), SULT2A1 (gene 6822)
Nature of the experiment: LTEA_HepaRG_SULT2A1: Life Technologies and Expression Analysis (LTEA) Assay for sulfotransferase 2A1 (SULT2A1) using HepaRG (AID 2283531). The note with it: mRNA level, 48 h; actives raise or lower the signal. In short, it runs like this:
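Cells were plated and cultured 48 h, switched to serum-free induction medium, then dosed in duplicate for 48 h (8 concentrations, max 100 uM). RNA was isolated and SULT2A1 expression measured by qRT-PCR; gain or loss of signal fitted relative to DMSO.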

Read-out in experiment [3]: Transforming Growth Factor (TGFA), TGFA (gene 7039)
Briefly: LTEA_HepaRG_TGFA: Life Technologies and Expression Analysis (LTEA) Assay for Transforming Growth Factor (TGFA) using HepaRG (AID 2283532). As to conditions: mRNA level, 48 h; actives raise or lower the signal. The method in brief:
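Differentiated HepaRG cells exposed 48 hours in serum-free induction medium, 0.5% DMSO vehicle, 8-point half-log series from 100 uM, in duplicate. TGFA mRNA by TaqMan qRT-PCR, normalised to ACTB, GAPDH, POLR2A; bidirectional fit versus DMSO.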

Read-out in experiment [4]: TIMP1, TIMP1 (gene 7076)
Briefly: LTEA_HepaRG_TIMP1: Life Technologies and Expression Analysis (LTEA) Assay for TIMP1 using HepaRG (AID 2283534).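 Also: TaqMan qRT-PCR signal normalized to ACTB GAPDH and POLR2A housekeeping genes.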 The note with it: mRNA level, 48 h; actives raise or lower the signal. The method in brief: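 We dosed human liver HepaRG cultures for 48 hours with up to 100 uM test chemical and measured TIMP1 expression by qRT-PCR. Activity in either direction is fitted relative to the 0.5% DMSO vehicle.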

Read-out in experiment [5]: Tumor necrosis factor receptor 1 (TNFRSF1A), TNFRSF1A (gene 7132)
Nature of the experiment: LTEA_HepaRG_TNFRSF1A: Life Technologies and Expression Analysis (LTEA) Assay for Tumor necrosis factor receptor 1 (TNFRSF1A) using HepaRG (AID 2283535). The note with it: mRNA level, 48 h; actives raise or lower the signal. The method in brief: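 Expression of TNFRSF1A in human HepaRG liver cells was measured by qRT-PCR 48 h after chemical dosing (maximum 100 uM). Bidirectional curve fitting used 0.5% DMSO as baseline.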

Read-out in experiment [6]: Thyroid Hormone Responsive (THRSP), THRSP (gene 7069)
Briefly: LTEA_HepaRG_THRSP: Life Technologies and Expression Analysis (LTEA) Assay for Thyroid Hormone Responsive (THRSP) using HepaRG (AID 2283536). The note with it: mRNA level, 48 h; actives raise or lower the signal. In short, it runs like this: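 Differentiated HepaRG cells treated 48 h in serum-free induction medium with 8 half-log concentrations up to 100 uM (0.5% DMSO), duplicates. THRSP mRNA by TaqMan qRT-PCR normalised to ACTB, GAPDH, POLR2A; bidirectional fit versus DMSO.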

Read-out in experiment [7]: UDP glucuronosyltransferase (UGT1A1), UGT1A1 (gene 54658)
Briefly: LTEA_HepaRG_UGT1A1: Life Technologies and Expression Analysis (LTEA) Assay for UDP glucuronosyltransferase (UGT1A1) using HepaRG (AID 2283538). The note with it: mRNA level, 48 h; actives raise or lower the signal. In short, it runs like this:
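HepaRG cells, 0.5% DMSO vehicle, 48 h exposure in serum-free induction medium to 8-point half-log series topping at 100 uM, in duplicate. UGT1A1 mRNA by Fluidigm qRT-PCR, normalized to ACTB/GAPDH/POLR2A; bidirectional fit versus DMSO.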

Read-out in experiment [8]: UDP glucuronosyltransferase (UGT1A6), UGT1A6 (gene 54578)
Nature of the experiment: LTEA_HepaRG_UGT1A6: Life Technologies and Expression Analysis (LTEA) Assay for UDP glucuronosyltransferase (UGT1A6) using HepaRG (AID 2283539). As to conditions: mRNA level, 48 h; actives raise or lower the signal. The method in brief: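 Endpoint is UGT1A6 transcript induction or loss in a human liver cell line, quantified by TaqMan qRT-PCR 48 h after dosing. Concentrations ran from 100 uM downward in half-log steps in 0.5% DMSO; activity was fitted in both directions versus vehicle.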

Read-out in experiment [9]: X-box binding protein 1 (XBP1), XBP1 (gene 7494)
Nature of the experiment: LTEA_HepaRG_XBP1: Life Technologies and Expression Analysis (LTEA) Assay for X-box binding protein 1 (XBP1) using HepaRG (AID 2283540). As to conditions: mRNA level, 48 h; actives raise or lower the signal. In short, it runs like this: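 Human HepaRG monolayers receive test chemical for 48 h across an eight-point half-log series starting at 100 uM. XBP1 mRNA gain or loss is scored against DMSO by qRT-PCR.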

Experiment [10] in a line: LTEA_HepaRG_LDH_cytotoxicity: Cytotoxicity Assessment in the Life Technologies and Expression Analysis (LTEA) Assay (AID 2283563; active = hit-call score of the fitted dose curve at least 0.9, where 1 is the maximum). In short, it runs like this: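 Human HepaRG hepatic cells are treated with test chemicals for 48 h at up to 100 uM in 0.5% DMSO. Cytotoxicity is scored from medium LDH against the vehicle control.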
Read-out in experiment [11]: Cellular tumor antigen p53 (Homo sapiens) (UniProt P04637)
Briefly: LTEA_HepaRG_TP53: Life Technologies and Expression Analysis (LTEA) Assay for Tumor Protein P53 (TP53) using HepaRG (AID 2283537). As to conditions: mRNA level, 48 h; actives raise or lower the signal. The method in brief: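 TP53 transcript measured by qRT-PCR, normalized to three housekeeping genes, after 48 h treatment of human HepaRG cultures with chemicals from 100 uM downward in half-log steps (0.5% DMSO vehicle, serum-free induction medium). Up- or down-regulation fitted against DMSO.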

The nature of experiment [12]: ATG_XTT_Cytotoxicity: Cytotoxicity Assessment in the Attagene TRANS-FACTORIAL HepG2 Assay (AID 2283584; active = hit-call score of the fitted dose curve at least 0.9, where 1 is the maximum). The method in brief: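 Transfect HepG2 with GAL4-UAS reporter units, dose compound, incubate 24 h, then measure viable cell number by XTT. Fit concentration response against DMSO baseline.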
The nature of experiment [13]: TOX21_p53_BLA_p2_viability: Viability Assessment in the Tox21 HCT-116 p53 Agonism Beta-lactamase Assay, Phase 2 (AID 2283591; active = hit-call score of the fitted dose curve at least 0.9, where 1 is the maximum;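 also: actives lower the ATP signal meaning cytotoxicity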). The method in brief:
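HCT116 p53-bla cells, 4000/well, dosed after 5 h plating (217-fold dilution of DMSO stocks) and incubated 16 h at 37C. Viability taken as cellular ATP by CellTiter-Glo luminescence after 30 min RT; signal loss marks cytotoxicity.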

The target in experiment [14] is Cellular tumor antigen p53 (Homo sapiens) (UniProt P04637). Nature of the experiment: TOX21_p53_BLA_p2_ratio: Tox21 HCT-116 p53 Agonism Beta-lactamase Assay, Ratio, Phase 2 (AID 2283592; active = hit-call score of the fitted dose curve at least 0.9, where 1 is the maximum). In short, it runs like this: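 An inducible beta-lactamase reporter in HCT116 cells signals p53 pathway activation. After 16 h chemical exposure at 37C, cells load CCF4-AM substrate for 2 h at room temperature; activity is the cleaved/uncleaved emission ratio relative to DMSO.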

Experiment [15] has the same target. Briefly: TOX21_p53_BLA_p3_ratio: Tox21 HCT-116 p53 Agonism Beta-lactamase Assay, Ratio, Phase 3 (AID 2283596; active = hit-call score of the fitted dose curve at least 0.9, where 1 is the maximum). In short, it runs like this: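 HCT116 p53-bla cells (4000/well) given compound in DMSO (217-fold dilution) after 5 h, incubated 16 h at 37C. CCF4-AM substrate 2 h at room temperature; 460/530 nm emission ratio, gain fitted against DMSO.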
For experiment [16] the target is unchanged. Briefly: TOX21_p53_BLA_p5_ratio: Tox21 HCT-116 p53 Agonism Beta-lactamase Assay, Ratio, Phase 5 (AID 2283599; active = hit-call score of the fitted dose curve at least 0.9, where 1 is the maximum). In short, it runs like this: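 HCT-116 p53-bla cells (4000/well) plated 5 h, dosed with compound (217-fold DMSO dilution) for 16 h at 37 C; CCF4-AM substrate 2 h at room temperature. Activity is the 460/530 nm emission ratio (405 nm excitation), fitted in gain-of-signal direction versus DMSO.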

Experiment [17] can be described thus: TOX21_p53_BLA_p5_viability: Viability Assessment in the Tox21 HCT-116 p53 Agonism Beta-lactamase Assay, Phase 5 (AID 2283600; active = hit-call score of the fitted dose curve at least 0.9, where 1 is the maximum). The method in brief:
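Counter-readout for cytotoxicity: ATP-dependent luminescence from CellTiter-Glo, read in the beta-lactamase wells after 30 min at RT, following a 16 h compound exposure at 37C.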

Experiment [18] is described as follows: TOX21_p53_BLA_p4_viability: Viability Assessment in the Tox21 HCT-116 p53 Agonism Beta-lactamase Assay, Phase 4 (AID 2283597; active = hit-call score of the fitted dose curve at least 0.9, where 1 is the maximum;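 also: hits lower the luminescence signal meaning cytotoxicity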). The method in brief: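 Compound exposure of HCT116 cells lasts 16 h at 37C, 5% CO2, with DMSO stocks diluted 217-fold. Cellular ATP is then quantified by CellTiter-Glo luminescence after 30 min at room temperature.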

Results filed as inconclusive are left out. Calls of active or inactive are those of the source. The calls were made as follows, unless noted: active = hit-call score of the fitted dose curve at least 0.9, where 1 is the maximum; inactive = score below 0.9.

Cellular tumor antigen p53 (Homo sapiens), sequence (P04637 whole entry, looked up): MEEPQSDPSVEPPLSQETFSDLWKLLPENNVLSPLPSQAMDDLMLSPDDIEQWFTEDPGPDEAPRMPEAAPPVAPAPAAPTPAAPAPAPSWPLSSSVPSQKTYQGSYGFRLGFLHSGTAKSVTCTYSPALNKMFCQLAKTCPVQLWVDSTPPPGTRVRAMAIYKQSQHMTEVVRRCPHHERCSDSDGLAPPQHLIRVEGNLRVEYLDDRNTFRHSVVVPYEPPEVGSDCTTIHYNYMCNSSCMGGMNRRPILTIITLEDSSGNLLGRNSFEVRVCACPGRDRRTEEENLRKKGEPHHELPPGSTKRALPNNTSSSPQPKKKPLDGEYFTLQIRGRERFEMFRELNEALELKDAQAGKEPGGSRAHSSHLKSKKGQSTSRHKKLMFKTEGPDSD

On to `COCCOCCO`, for which the compound was called inactive in experiment [1], in [2], in experiment [3], in experiment [4], in experiment [5] and in experiment [6]. For the same compound, the call in experiment [8], in experiment [9] and in experiment [10] was inactive. In addition, in experiment [7], the AC50 was 1.57 µM (active).
Turning to `CC(Cl)(Cl)C(=O)O`, the compound was called inactive in [1], in experiment [2], in experiment [3], in experiment [4], in experiment [5] and in experiment [6]. The result in experiment [7], in experiment [8], in experiment [9] and in [10] was inactive.
For the compound `c1nc[nH]n1`, the compound was called inactive in experiment [1], in experiment [2], in experiment [4], in experiment [5], in [6] and in experiment [11]. The result in experiment [7], in [8], in experiment [9], in experiment [10], in [12] and in experiment [13] was inactive. Further, the outcome in [14], in experiment [15], in experiment [16] and in experiment [17] was inactive. For the same compound, the concentration at half-maximal activity (AC50) in experiment [3] is 94.8 nM (active).
Take `ClC(Cl)(Cl)c1ccccc1`: the compound was called inactive in experiment [1], in experiment [2], in experiment [3], in [4], in experiment [5] and in experiment [6]. For the same compound, the compound was classed as inactive in experiment [11], in experiment [7], in experiment [8], in experiment [9], in experiment [10] and in experiment [15]. Further, the outcome in experiment [18], in experiment [16] and in experiment [17] was inactive.
With `CCC1(c2ccccc2)C(=O)N=C(O)NC1=O` (stereo not drawn), the outcome in experiment [1], in [2], in [3], in [4], in experiment [5] and in [6] was inactive. Besides, the result in experiment [11], in experiment [8], in [9], in [10], in experiment [12] and in experiment [13] was inactive. Moreover, the result in experiment [14], in experiment [15] and in experiment [18] was inactive. Further, in experiment [7], the AC50 was 50 µM (active).

The record behind these values is PubChem BioAssay (EPA / NIEHS).
